Assay outcomes (PubChem BioAssay)
PAFAH1B3 FP inh – PAFAH1B3 enzyme inhibitors, primary screen, biochemical, fluorescence polarization, human; recombinant PAFAH1B3, FP-rhodamine probe; inhibition, % at 3.39 µM; hit rate 0.28% among 340,000;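 active = inhibition above the screen-wide average of all tested compounds plus 3 SD, cut at about 25% in these data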;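 note: 0% = enzyme with DMSO only and 100% = wells lacking PAFAH1B3 protein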
LYPLA2 counter – LYPLA2 inhibitors, primary screen, counter-screen for PME1 inhibitor project, biochemical, fluorescence polarization, FP-Rh probe ABPP | recombinant LYPLA2 | inhibition, % at 5.9 µM | hit rate 0.38% among 320,000 | AID 2177, 2009;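 active = inhibition above the screen-wide mean plus 3 SD, limit set per campaign, cut at about 26% in these data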;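 note: 0% = LYPLA2 with DMSO and 100% = wells lacking LYPLA2 enzyme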
PAFAH2 inh – PAFAH2 enzyme inhibitors, primary screen, biochemical, fluorescence polarization, human; Platelet-activating factor acetylhydrolase 2, cytoplasmic (Homo sapiens), Q99487; recombinant PAFAH2, FP-rhodamine activity probe; inhibition, % at 3.39 µM; hit rate 0.99% among 340,000;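 active = inhibition above the mean over all tested compounds plus 3 SD, cut at about 30% in these data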;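 note: inhibitors block probe labeling of enzyme so polarization drops; 0% = enzyme with DMSO and 100% = wells lacking PAFAH2 protein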
pPAFAH inh – pPAFAH enzyme inhibitors, primary screen, biochemical, fluorescence polarization, human; Platelet-activating factor acetylhydrolase (Homo sapiens), Q13093; recombinant pPAFAH, FP-rhodamine probe fluorescence polarization; inhibition, % at 3.39 µM; hit rate 1.5% among 330,000; AID 463082, 2010;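 active = inhibition above the mean inhibition across the screen plus 3 SD, cut at about 25% in these data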;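 note: inhibitors block binding of the rhodamine activity-based probe so polarization drops; 0% = enzyme with DMSO and 100% = wells lacking pPAFAH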
Target sequence (Q13093 whole entry, looked up): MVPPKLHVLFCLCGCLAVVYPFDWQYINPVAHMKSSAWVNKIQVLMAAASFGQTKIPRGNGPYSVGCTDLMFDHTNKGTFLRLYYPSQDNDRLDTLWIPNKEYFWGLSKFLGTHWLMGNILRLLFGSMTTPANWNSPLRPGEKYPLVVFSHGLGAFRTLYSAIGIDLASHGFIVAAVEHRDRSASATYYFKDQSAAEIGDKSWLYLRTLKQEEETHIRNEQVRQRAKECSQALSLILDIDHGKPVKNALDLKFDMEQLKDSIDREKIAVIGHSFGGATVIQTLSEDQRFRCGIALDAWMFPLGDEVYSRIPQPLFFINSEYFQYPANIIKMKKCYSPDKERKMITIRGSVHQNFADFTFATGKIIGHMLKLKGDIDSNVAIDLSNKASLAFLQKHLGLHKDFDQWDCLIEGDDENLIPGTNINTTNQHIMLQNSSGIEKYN
PAFAH1B2 FP inh – PAFAH1B2 enzyme inhibitors, primary screen, biochemical, fluorescence polarization, human; hit rate 1.2% among 340,000; recombinant PAFAH1B2, FP-rhodamine activity probe; inhibition, % at 3.39 µM; Platelet-activating factor acetylhydrolase IB subunit alpha2 (Homo sapiens), P68402;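 active = inhibition above the mean of all tested compounds plus 3 SD, cut at about 24% in these data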;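 note: 0% = enzyme with DMSO and 100% = wells lacking PAFAH1B2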
LYPLA1 inh – LYPLA1 inhibitors, primary screen, counter-screen for PME1 inhibitor project, biochemical, fluorescence polarization, FP-Rh probe ABPP; hit rate 0.16% among 320,000; recombinant LYPLA1; inhibition, % at 5.9 µM;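 active = inhibition above the mean of all tested compounds plus 3 SD, set per campaign, cut at about 14% in these data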;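 note: inhibitors block serine hydrolase probe labeling of LYPLA1 so polarization falls; 0% = enzyme with DMSO and 100% = wells lacking LYPLA1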
Starred values were filed as active, the others as inactive; / = no result shown. In the library only some 2.9% were active in any assay of this set; here they are far more common.

SMILES	PAFAH1B3 FP inh	LYPLA2 counter	PAFAH2 inh	pPAFAH inh	PAFAH1B2 FP inh	LYPLA1 inh
O=C(O)c1ccc(-c2nc3scc(-c4ccccc4)c3c(=O)[nH]2)cc1	6	1	-5	-3	-2	-2
O=C(CNC(=O)c1ccccc1)N/N=C/c1cc(Br)ccc1O	10	-6	4	9	27*	-2
CCC(NC(=O)c1cc(COc2cncc(Cl)c2)on1)c1ccc(C)cc1 (stereo unspecified)	1	7	-3	5	28*	-1
O=C(Nc1ccc(-c2csc(Nc3cccc(C(F)(F)F)c3)n2)cc1)c1cc([N+](=O)[O-])cc(C(F)(F)F)c1	27*	-7	48*	-1	24	-5
Cc1nnc(-c2ccc(Oc3ccc(Br)cc3)c([N+](=O)[O-])c2)o1	-14	12	-3	16	8	1
Cc1ccc(S(=O)(=O)n2nc(-c3cccnc3)nc2N)cc1	0	-2	6	1	33*	-2
O=C(Nc1ccc(NS(=O)(=O)c2ccccc2)cc1)c1ccccc1	-5	-3	10	34*	10	-2
COc1ccccc1CN(Cc1cc2cc(C)ccc2[nH]c1=O)Cc1nnnn1Cc1ccco1	-8	-7	-5	8	1	-5
COc1cc(C(=O)NC(c2ccccc2)c2ccccc2)cc(Cl)c1OC	10	-4	-7	-1	3	-5
COc1ccc(/C=C2/SC(=S)N(CCC(=O)O)C2=O)cc1	10	-2	3	6	0	0
CN(C)c1ccc(C#Cc2ccc3cc(CCCO)oc(=O)c3c2)cc1	8	0	2	4	-4	1
CC(C)(C)c1ccc(OCC(=O)NNC(=O)Cc2cccs2)cc1	1	6	6	6	26*	1
Cc1ccc(NC(=S)NNC(=O)c2ccc(N3CCOCC3)c([N+](=O)[O-])c2)cc1C	14	0	12	26*	4	2
O=C(COc1ccc(S(=O)(=O)NC2CCCCC2)cc1)NCCC1=CCCCC1	-2	3	7	28*	2	1
Cc1oc(C(N)=O)nc1-c1ccccc1	12	-2	-1	3	0	-1
CCN1CCN(C(=O)/C=C/c2ccc([N+](=O)[O-])cc2)CC1	5	10	-5	1	3	4
c1coc(C2Nc3cccc4cccc(c34)N2)c1	/	-2	/	26*	/	-8
COC(=O)C(C)Oc1ccc2c3c(c(=O)oc2c1)CCCCC3 (stereo unspecified)	-1	-6	3	28*	1	1
COC(=O)c1ccc(C(=O)N2CCCC(Nc3ccc(C(C)C)cc3)C2)nc1 (stereo unspecified)	12	4	0	7	25*	5
CCCCNc1c(-c2ccc(OC)c(SC3CCCCC3)c2)nc2cc(C)ccn12	6	10	0	21	4	3
O=C(c1cc([N+](=O)[O-])ccc1N1CCN(S(=O)(=O)c2ccc(Cl)c(Cl)c2)CC1)N1CCOCC1	-3	6	5	1	37*	0
C=C(C)C(=O)OCC(=O)NCc1ccccc1	0	8	5	12	6	3
CCC(Sc1nc2ncccc2[nH]1)C(=O)NC1CCCC1 (stereo unspecified)	7	-3	4	-1	0	1
Cc1ccc(C)c(SCC(=O)OCC(=O)NCc2ccccc2)c1	2	1	3	25*	-4	2
Cc1ccc(-n2cccc2/C=C2\C(=N)N3N=C(c4ccco4)SC3=NC2=O)cc1	7	-4	16	15	32*	-3
SMILES	PAFAH1B3 FP inh	LYPLA2 counter	PAFAH2 inh	pPAFAH inh	PAFAH1B2 FP inh	LYPLA1 inh
Cc1cc(C)cc(NS(=O)(=O)c2ccc(NC(=O)C3CCCCC3C(=O)O)cc2)c1 (stereo unspecified)	-8	6	-3	28*	-1	8
N#CC1=C(SCC(=O)NC23CC4CC(CC(C4)C2)C3)NC(=O)C(C#N)C12CCCCC2 (stereo unspecified)	2	-7	33*	7	37*	-1
Cc1cc(/C=C2\SC(=S)NC2=O)c(C)n1C1CC1	9	1	12	32*	3	-3
O=C1ON=C(c2ccccc2)/C1=C/c1ccc(OS(=O)(=O)c2ccccc2)cc1	4	3	24	14	101*	3
COc1cccc(/C=N/NC(=O)c2c(-c3ccccc3)noc2C)c1	-1	5	-3	-3	7	-3
C/C(=N/NC(=O)CN1CCN(S(=O)(=O)c2ccc(Br)cc2)CC1)c1ccco1	4	-1	4	3	27*	-3
COc1ccc(C2=CC3=CC(=O)C(C)(O)C(=O)C3=CO2)cc1 (stereo unspecified)	/	9	/	38*	/	3
Cc1[nH]c2c(C)cccc2c1CCNC(=O)c1ccc2c(c1[N+](=O)[O-])C(=O)c1ccccc1C2=O	40*	8	20	21	12	-3
O=C1C(Cl)=C(NCCCO)C(=O)c2ccccc21	12	0	1	0	7	2
O=C(CCS(=O)(=O)c1ccc(Br)cc1)NCCC1=CCCCC1	10	-3	0	1	26*	0
CC(=O)c1c(C)[nH]c(C(=O)OCC(=O)NCCC2=CCCCC2)c1C	-4	-1	17	0	-4	1
CSc1ccccc1NC(=O)CN(C)S(=O)(=O)c1ccc(F)cc1	9	-4	5	6	6	1
CCN(CC)S(=O)(=O)c1cccc(C(=O)NCCc2ccccc2)c1	-16	4	-3	-6	1	-2
Nc1ccc2nc(-c3ccccc3)c(-c3ccccc3)nc2c1	9	-2	9	27*	14	0
CN(C)S(=O)(=O)c1cccc(C(=O)NCC2CCCO2)c1 (stereo unspecified)	-2	4	-4	0	2	5
CSCCCNC(=O)c1ccc(OC2CCN(C(=O)c3cccnc3)CC2)cc1	0	12	-1	3	-2	3
Cc1ccc(CS(=O)(=O)Cc2ccc(C(=O)NCCCN3CC(C)CC(C)C3)o2)cc1 (stereo unspecified)	2	-10	-2	31*	-6	-3
CCC(C)c1c(N)n(S(=O)(=O)c2ccc(C)cc2)oc1=O (stereo unspecified)	-2	/	2	/	42*	/
COc1ccc(NS(=O)(=O)c2cccc(NC(=O)CCS(=O)(=O)c3ccccc3)c2)cc1	0	-2	8	34*	3	0
Clc1ccc2c(NCc3ccccn3)ccnc2c1	1	11	3	0	5	2
